From paper PMC4552634, “A New Set of Chemical Starting Points with Plasmodium falciparum Transmission-Blocking Potential for Antimalarial Drug Discovery” (PLoS ONE, 2015) come the findings set out here.

About 3,200 (25%) of roughly 13,000 compounds showed an effect of 50% or more. This is one part of the list.

The assay concerns P. falciparum stage V gametocytes. The arrangement: BacTiter-Glo ATP luminescence viability of purified stage V gametocytes in 384-well plates, per cent inhibition versus DMSO. The settings on record: 48 h, 5 µM; inhibitor.
On to `CCNc1cc(C(=O)N[C@@H](Cc2ccccc2)[C@H](O)CNCCc2ccccc2)cc(N2CCCCS2(=O)=O)c1` [TCMDC-135171], for which the “% Inhibition” value is -2.363%.
As for `O=C1C(c2ccccc2)=C(Nc2cccc([N+](=O)[O-])c2)c2ccccc21` [TCMDC-125484], the “% Inhibition” value is 25.85%.
Then `CN1CCN(CC(=O)Nc2cccc(-c3ccc(-c4nc5ccc(F)cc5[nH]4)cc3)c2)CC1` [TCMDC-136978], with 78.56%.
Then `CCc1cn(CCOC)c2ccc(C(=O)N[C@@H](Cc3ccccc3)[C@H](O)CNC(C)(C)CCCC(C)C)cc12` [TCMDC-135259], with 69.62%; and `O=C(NCc1ccc(C(F)(F)F)cc1)c1cccc(-c2nnc(-c3cccc(-c4cncnc4)c3)o2)c1` [TCMDC-134944], with 18.23%; and `CCCN(CCC)CCCCC(C)Nc1c2ccc(Cl)cc2nc2ccc(OC)cc12` (centres unmarked) [TCMDC-137515], with 50.13%.
With `COc1cc(Nc2nccc(N3CCC(NC(=O)C(C)c4ccc(Cl)cc4)C3)n2)cc(OC)c1OC` (stereo not drawn) [TCMDC-133623], the “% Inhibition” value stood at 58.38%.
Then `O=[N+]([O-])c1cccc(CNCC2CCN(Cc3ccc(O)cc3)CC2)c1` [TCMDC-141212], with 5.704%; and `Cc1nnsc1C(=O)Nc1cccc(-c2cccc(-c3nc4c(C)cccc4[nH]3)c2)c1` [TCMDC-137086], with -18.91%.
The same measure for `O=C(Nc1cccc(C(F)(F)F)c1)NC1CCN(c2ccnc3ccccc23)CC1` [TCMDC-133586]: -4.951%.
For the compound `Cc1cccc2[nH]c(-c3cccc(-c4ccc(NC(=O)c5ccncc5)cc4)c3)nc12` [TCMDC-136966], the “% Inhibition” value was determined as 61.29%.
The same measure for `CC12CN3CC(C)(CN(C1)C3c1cc(Br)ccc1O)C2O` (stereo not drawn) [TCMDC-123838]: -31.33%; for `Cc1cccc2[nH]c(-c3ccc(-c4cccc(NC(=O)Nc5ccccc5)c4)cc3)nc12` [TCMDC-133155]: 0.6364%.
The same measure for `COc1ccc(CNC(=O)C2Cc3ccccc3CN2Cc2ccc3ccccc3c2)cc1` (centres unmarked) [TCMDC-141565]: -15.29%; for `COc1cc2nc(NCCn3nc(C)cc3C)nc(NCCc3ccccc3)c2cc1OC` [TCMDC-135473]: 52.48%.
Turning to `CCc1cc(C(=O)c2cccc(C)c2)c(NC(=O)CN2CCN(C(=O)c3ccco3)CC2)s1` [TCMDC-123646], the “% Inhibition” value is 4.148%.
Consider `COc1ccccc1-c1nc2c(ccc3nc(N)nc(N)c32)[nH]1` [TCMDC-137976], for which the “% Inhibition” value is given as 123.3%.
Then `C[C@@H]1CC[C@H](NC(=O)[C@H](CC2CCCC2)NC(=O)N2CCNCC2)C(=O)CN1S(=O)(=O)c1ccccn1` [TCMDC-141571], with 57.62%; and `Cc1noc(C)c1-c1ccc2c(Nc3ccccc3C(C)(C)C)c(C(=O)NC3CCCC3)cnc2c1.Cl` [TCMDC-136365], with -46.26%.
The same measure for `COc1ccc(CN2CCCC(OC(c3ccc(F)cc3)c3ccc(F)cc3)C2)c(O)c1` (centres unmarked) [TCMDC-136166]: 23.2%.
Then `COc1cc(C=CC(=O)N2CCC(CCN3CCC(c4c[nH]c5ccccc45)CC3)CC2)cc(OC)c1` [TCMDC-139938], with 103.2%.
On to `CCCOc1ccc(NC(=O)c2cccs2)cc1Cl` [TCMDC-141129], for which the “% Inhibition” value stood at 16.1%.
Then `CCc1cn2c3c(cc(C(=O)N[C@@H](Cc4ccccc4)[C@H](O)CNCCOC)cc13)N(C)S(=O)(=O)CC2` [TCMDC-135799], with 12.82%.
Then `CCn1ccc2c(N3CCCS3(=O)=O)cc(C(=O)N[C@@H](Cc3ccccc3)[C@H](O)CNC(C)(C)c3cccc(OC)c3)cc21` [TCMDC-134672], with 43.65%.
Consider `O=C(NCCc1ccccc1)c1cc(-c2cccnc2)cnc1NCC1CC1` [TCMDC-136700], for which the “% Inhibition” value is 4.382%.
The same measure for `O=C(CSc1n[nH]c(-c2ccccc2Br)n1)c1c[nH]c2ccccc12` [TCMDC-123710]: 82.49%; for `O=C(NCCCN1CCCCC1)c1ccc(Nc2nccc(Nc3ccc(Oc4ccccc4)cc3)n2)cc1` [TCMDC-138609]: -10.89%.
The same measure for `O=C(CCCCCNC(=O)c1ccc(O)c(-c2cccc(C(F)(F)F)c2)c1)NCCN1CCCCC1` [TCMDC-140814]: -2.677%.
The same measure for `Cc1cccc2[nH]c(-c3cccc(-c4ccc(NC(=O)Nc5ccc(F)c(F)c5F)cc4)c3)nc12` [TCMDC-133225]: -8.037%; for `N#Cc1ccc(CNCCCCCCNCc2ccc(C#N)c3ccccc23)c2ccccc12` [TCMDC-137849]: 40.84%.
In the case of `CCc1cn(CCc2ccccc2)c2ccc(C(=O)N[C@@H](Cc3ccccc3)[C@H](O)CNC(C)(C)CCCC(C)C)cc12` [TCMDC-135282], the “% Inhibition” value is recorded as 76.37%.
Then `Nc1nc(N)c2cc(NC(=O)c3ccc(Cl)c(Cl)c3)ccc2n1` [TCMDC-141982], with 63.61%; and `Cc1ccc(NCc2cccc(F)c2)cc1S(=O)(=O)N[C@@H]1CCN(C#N)C1` [TCMDC-134125], with -7.553%.
Then `O=C(/C=C/c1ccc(Cl)cc1)NCCCCCN1CCN(C(=O)Nc2ccc(Cl)c(C(F)(F)F)c2)CC1` [TCMDC-136093], with 12.32%; and `CCOC(=O)CCCc1cc(NC2CCN(C)CC2)nc(Nc2ccc(OC)cc2)n1` [TCMDC-134017], with -45.24%; and `c1ccc2c(c1)CN(Cc1ccsc1)CC1(CCN(Cc3c[nH]c4cnccc34)CC1)O2` [TCMDC-133374], with -8.367%.
The same measure for `O=C(Nc1ccc(-c2nc3ccccc3[nH]2)cc1)C1CCN(Cc2ccccc2)CC1` [TCMDC-124891]: -65.72%; for `Oc1ccc(CCNc2nc(NCCCOc3cccc(CN4CCCCC4)c3Cl)nc(N3CCNCC3)n2)cc1` [TCMDC-134045]: -20.8%; for `C=CCOC(=O)N1CCC(CNCc2cccc(-c3ccc(-c4nc5cccc(C)c5[nH]4)cc3)c2)C1.O=C(O)C(F)(F)F` (stereo not drawn) [TCMDC-133040]: 4.148%.
In the case of `Cc1cc(C)n2nc(C(=O)Nc3cc(C(F)(F)F)ccc3N3CCOCC3)nc2n1` [TCMDC-123614], the “% Inhibition” value was 4.468%.
Consider `Cc1cccc2nc(-c3ccc(-c4cccc(CN5CCCC5CN)c4)s3)[nH]c12.O=C(O)C(F)(F)F` (stereo not drawn) [TCMDC-132997], for which the “% Inhibition” value is recorded as 41.54%.
On to `Cn1nccc1C(=O)NCCNCc1cccc(-c2ccc(-c3nc4ccccc4[nH]3)cc2)c1.O=C(O)C(F)(F)F` [TCMDC-133019], for which the “% Inhibition” value is -30.97%.
The same measure for `COc1ccccc1/C=C/C(=O)NCCC1CCN(CCCCCNC(=O)/C=C/c2ccc(Cl)c(Cl)c2)CC1` [TCMDC-139999]: 48.92%; for `Cc1cc(C(=O)Nc2ccc(-c3ccccc3)cc2)no1` [TCMDC-124865]: 48.28%.
As for `COc1cc(C)nc2ccc(NC(=O)Nc3cccc4ccccc34)cc12` [TCMDC-139397], the “% Inhibition” value is -27.18%.
Then `O=C(NCCc1cccc(Cl)c1Cl)c1cnc(N2CCN(c3ccncc3)CC2)c(Cl)c1` [TCMDC-134597], with -18.32%.
On to `Cc1nc(-c2ccc(-c3ccc(C(=O)Nc4ccc(Cl)c(N5CCN(C)CC5)c4)cc3)c(C)c2)no1` [TCMDC-131979], for which the “% Inhibition” value is -60.2%.
Regarding `Cc1c(S(=O)(=O)Nc2cccc(CCN3CCCCC3CCN3CCCC3)c2)sc2ccc(Cl)cc12` (stereo not drawn) [TCMDC-134097], the “% Inhibition” value is on record as 7.809%.
Then `COc1ccc(Cl)cc1N1CCN(CCCNC(=O)c2ccc(-c3nc4cc(Cl)c(F)cc4[nH]3)cc2)CC1` [TCMDC-140094], with 66.12%; and `COc1ccc(OC)c(NC(=O)c2c(-c3c(F)cccc3Cl)noc2C)c1` [TCMDC-123664], with 2.719%.
Then `CCC(C)NS(=O)(=O)c1ccc2nc(Nc3cccc(SC)c3)n(C(C)C(C)C)c2c1` (stereo not drawn) [TCMDC-136237], with -59.9%.
The same measure for `O=C(NC1CC1)c1ccc(Cn2c(SCc3cccc(Cl)c3)nc3ccccc3c2=O)cc1` [TCMDC-123576]: 23.52%; for `COc1cc(Cl)c(C)cc1-n1cc(C(=O)c2cc(Br)ccc2O)cc(C#N)c1=O` [TCMDC-123630]: -51.04%; for `O=C(CCCCCc1ccccc1)NC1CCC(CN2CCC(c3c[nH]c4ccccc34)CC2)CC1` (stereo not drawn) [TCMDC-139952]: 95.36%.
With `O=S(=O)(NCCN1CCCC1)c1cccc(-c2ccc(CNCc3ccc(F)cc3)cc2)c1` [TCMDC-132289], the “% Inhibition” value worked out at 105.2%.
The same measure for `Cc1[nH]c(C)c(-c2ccc(-c3cccc(Cl)c3)nc2)c(=O)c1Br` [TCMDC-136160]: 67.06%; for `CC(C)N1CCC(N(Cc2ccc(-c3ccc(C(F)(F)F)cc3)cc2)C(=O)Cn2c(CCc3cccc(F)c3F)cc(=O)c3c2CCC3)CC1` [TCMDC-141280]: 120.6%.
The same measure for `CCCNCc1ccc(-c2ccc(CN(C(=O)c3nn(-c4ccccc4)nc3C)C3CC3)cc2)nc1` [TCMDC-141550]: 42.93%.
Turning to `CN(C)C(=O)CC(=O)NCc1cccc(Cl)c1` [TCMDC-131747], the “% Inhibition” value is 5.736%.
Then `CSc1ccc2ccccc2c1CCNCCCCNCCc1c(SC)ccc2ccccc12` [TCMDC-137763], with 109.4%; and `O=C(Nc1cccc(-c2cccc(-c3nc4ccccc4[nH]3)c2)c1)c1ccncc1` [TCMDC-136955], with 6.238%; and `NCCCN(Cc1ccc(Cl)c(Cl)c1)C(=O)Nc1ccc(Cl)c(Cl)c1` [TCMDC-139415], with 96.81%.
Then `O=C(NCCCc1ccccc1)c1csc(C2CCCN(C(=O)c3ccc(O)c(-c4ccccc4)c3)C2)n1` (stereo not drawn) [TCMDC-140153], with -2.163%; and `O=C(Nc1ccc(C(F)(F)F)cc1)c1cc(Br)cnc1NCCCn1ccnc1` [TCMDC-136699], with 4.282%; and `CCNc1cc(C(=O)N[C@@H](Cc2ccccc2)[C@H](O)CNCCCc2ccc(OC)cc2)cc(N2CCCC2=O)c1` [TCMDC-141685], with 6.049%.
The same measure for `COc1cc(CCON2C(N)=NC(N)=NC2(C)C)cc(OC)c1OC` [TCMDC-131368]: -0.5645%; for `CC1CCCN1Cc1cccc(-c2ccc(C(=O)NCCOc3ccccc3)s2)c1` (centres unmarked) [TCMDC-133066]: -6.821%; for `Nc1c2c(nc3cc(NC(=O)c4ccc([N+](=O)[O-])cc4)ccc13)CCCC2` [TCMDC-138975]: 103.7%.
